Only some compounds are listed: those with a hit (about 0.44% of all), similar ones and a draw of the others.
Pin1 inhibitor: inhibitors of human Pin1; Potency, µM (titrated, usually from 115 µM), actives largely listed as inhibitors; Pin1 FP peptide displacement, HiFluor488, 10 min; actives 0.009% (n = 390,000); active means well fitted inhibition curve with a large enough effect in the polarisation, with a control signal flat, not every such curve was filed as active; inconclusive means small, poorly fitted or top-dose-only effect, or effect the other way, or a change in a side signal; inactive means no such curve, though single readings can be large or run the other way; the % refers to the polarisation
Target sequence (Q13526 whole entry, looked up): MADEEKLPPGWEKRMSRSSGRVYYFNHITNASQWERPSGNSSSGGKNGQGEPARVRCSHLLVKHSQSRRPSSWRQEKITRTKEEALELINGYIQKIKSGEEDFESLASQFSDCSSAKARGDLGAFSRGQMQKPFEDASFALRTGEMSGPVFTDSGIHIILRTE
PI4K2A inh: blocks human PI4K2A kinase activity; Q9BTU6; purified PI4K2A, ADP-Glo luminescence, 1 h; hits give low values; activity change, negative = inhibition, % at 76.9 µM; actives 0.13% (n = 420,000); AID 1346378; in the data active means activity change below about -50%; inconclusive means mostly about -30% to -49%
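PI4K2A activity was measured by ADP-Glo luminescence: enzyme (4 ug/mL stock) and phosphatidylinositol (1.2 mM stock) in Tris pH 7.5/MgCl2/EGTA/Triton X-100 buffer were reacted with ATP (300 microM stock) for one hour at ambient temperature.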
Giardia kill: kills Giardia lamblia; Giardia lamblia trophozoite viability; activity change, % at 7.66 µM, hits read low; actives 0.15% (n = 340,000); AID 540267; in the data active means activity change below about -80%; inconclusive means between about -30% and that limit;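 further: parasites exposed to compound for two days anaerobically before the ATP read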
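ATP-content bioluminescence gauges trophozoite survival. Cells (100/well) receive compound and incubate anaerobically for 48 hrs at 37 deg C; detection reagent follows for 15-30 min at room temperature.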
B2AR arrestin: agonists driving beta-arrestin recruitment to human beta2-adrenergic receptor. beta-arrestin recruitment to beta2AR, cell-based reporter. actives 0.02% (n = 330,000). P07550. Potency, µM (titrated, usually from 46.1 µM), actives largely listed as activators; further: nearly all actives have a fitted effect of over 65% in size
Target sequence (P07550 whole entry, looked up): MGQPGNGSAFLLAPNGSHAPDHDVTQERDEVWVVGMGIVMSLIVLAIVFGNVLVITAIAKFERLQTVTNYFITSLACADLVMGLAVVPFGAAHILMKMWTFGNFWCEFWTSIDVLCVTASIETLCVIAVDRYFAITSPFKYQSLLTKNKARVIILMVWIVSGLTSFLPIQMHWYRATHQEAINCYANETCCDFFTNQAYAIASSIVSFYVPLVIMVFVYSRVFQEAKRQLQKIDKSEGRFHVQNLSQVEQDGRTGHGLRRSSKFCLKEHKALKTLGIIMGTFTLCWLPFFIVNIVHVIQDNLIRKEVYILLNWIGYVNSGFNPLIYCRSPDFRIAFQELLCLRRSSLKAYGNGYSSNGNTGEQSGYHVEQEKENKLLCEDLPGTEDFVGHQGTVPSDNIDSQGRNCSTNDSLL
Epigenetic derep: epigenetic control regulation, reporter derepression. Potency, µM (titrated, usually from 53.9 µM), hits mostly activators. murine LDR cells, GFP reporter derepression, 30 h. actives 0.2% (n = 280,000); further: nearly all actives have a fitted effect of over 60% in size
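In this reporter-derepression format, murine cells bearing a silenced integrated CMV-GFP locus incubate with test compound (30 h, 37 C), then are washed and imaged; fluorescent objects of 20–120 um count as induced cells.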
p53 reactivation: restores transcriptional activity of mutant p53. actives 0.063% (n = 320,000). H1299 p53-A138V BP100-luciferase reporter, luminescence, 24 h. AID 504706. Potency, µM (doses to about 92.2 µM), actives largely listed as activators; further: nearly all actives have a fitted effect of over 45% in size
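p53-null H1299 cells stably carrying temperature-sensitive p53-A138V and a BP100-luciferase reporter were pinned with compounds (4-point, 1:5 series) and held 24 hrs at 37 deg C. Luminescence was read 10 min after detection reagent.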
A number is an active result. Unless noted, the call rests on the fitted dose curve; in most records, active means well fitted curve in the direction sought with a large enough effect; inconclusive means small, poorly fitted or top-dose-only effect, or another doubt; inactive means no such curve, though single readings can be large; an effect the other way counts as inactive or inconclusive.

What do the screens show for `Cc1ccc(C2=NCCn3nc4cc(C(F)(F)F)ccc4c32)cc1`?
Pin1 inhibitor: inactive; PI4K2A inh: inactive; Giardia kill: inactive; B2AR arrestin: inactive; p53 reactivation: inactive

How did Nc1cc(S(=O)(=O)N2CCN(S(=O)(=O)c3ccc4c(c3)OCCO4)CC2)ccn1 do in these assays?
Pin1 inhibitor: inactive

What do the screens show for `O=C(Cc1ccc(Br)cc1)Nc1ncc([N+](=O)[O-])s1`?
Pin1 inhibitor: inactive; PI4K2A inh: inactive; Giardia kill: -93; B2AR arrestin: inactive; Epigenetic derep: inactive; p53 reactivation: inconclusive

Results for O=[S+]([O-])(c1ccc2c(c1)OCCO2)N1CCN([S+](=O)([O-])c2c(O)cc(F)cc2F)CC1 ?
Pin1 inhibitor: inactive

How did O=C(Cn1ccnc1[N+](=O)[O-])NCCO do in these assays?
PI4K2A inh: inactive; Epigenetic derep: inactive

What do the screens show for `CCn1cnc2c(Nc3cc(F)cc(F)c3)nc(C(=O)COc3c(F)c(F)cc(F)c3F)nc21`?
Pin1 inhibitor: inactive

What do the screens show for `COc1ccc(C(=O)Nc2nc3ccccc3s2)c(OC)c1`?
Pin1 inhibitor: inactive; PI4K2A inh: inactive; Giardia kill: -95.3; B2AR arrestin: inactive

Results for O=C(Nc1nc2c(Cl)cccc2s1)c1ccc(Br)o1 ?
Pin1 inhibitor: inactive; PI4K2A inh: inactive; Giardia kill: inactive; B2AR arrestin: inactive; Epigenetic derep: inactive; p53 reactivation: inactive

What do the screens show for `O=C(Nc1cc(S(=O)(=O)N2CCOCC2)ccc1N1CCOCC1)c1ccccc1[N+](=O)[O-]`?
Pin1 inhibitor: inactive; PI4K2A inh: inactive; Giardia kill: inactive; B2AR arrestin: inactive; p53 reactivation: inactive

Results for O=C(Nc1nc2c(F)cccc2s1)c1ccc([N+](=O)[O-])o1 ?
Pin1 inhibitor: inconclusive; PI4K2A inh: inactive; Giardia kill: -97; B2AR arrestin: inactive; p53 reactivation: inconclusive

How did CC1(C)S[C@@H]2[C@H](NC(=O)C(c3ccccc3)S(=O)(=O)O)C(=O)N2[C@H]1C(=O)O (stereo partly drawn) do in these assays?
PI4K2A inh: inactive

How did CC(=O)N1CCN(c2ccc(O)cc2)CC1 do in these assays?
PI4K2A inh: inactive

Results for COc1ccc(C2=NCCn3c2c2ccc(C(F)(F)F)cc2[n+]3[O-])cc1 ?
Pin1 inhibitor: inactive; PI4K2A inh: inactive; Giardia kill: -99.1; B2AR arrestin: inactive; p53 reactivation: inactive

Results for O=C1CC(c2ccccc2)Cc2[nH]c(=O)c(-c3nc(-c4ccc(Cl)cc4)cs3)cc21 (stereo not drawn) ?
Pin1 inhibitor: inactive; PI4K2A inh: inactive; Epigenetic derep: inactive

How did Cc1ccc(S(=O)(=O)N2CCN(c3nc(-c4ccco4)nc4ccccc34)CC2)cc1 do in these assays?
Pin1 inhibitor: inactive

What do the screens show for `C#CCOc1ccc(/C=C2\SC(=S)N(Cc3cccnc3)C2=O)cc1`?
Pin1 inhibitor: inactive; PI4K2A inh: inactive; Giardia kill: inactive; B2AR arrestin: inactive; Epigenetic derep: inactive; p53 reactivation: 35.5µM

Results for COCCn1c(SCC(=O)N2CCCCC2)nc2ccccc2c1=O ?
Pin1 inhibitor: inactive; PI4K2A inh: -64.8; Giardia kill: inactive; B2AR arrestin: inactive; Epigenetic derep: inactive; p53 reactivation: inactive

How did CC(/C=C/c1ccccc1)=N\NC(N)=S do in these assays?
Pin1 inhibitor: inactive; PI4K2A inh: inactive; Giardia kill: inactive; B2AR arrestin: 8.9µM; Epigenetic derep: inconclusive; p53 reactivation: inconclusive

Results for O=C1/C(=C/c2ccncc2)SC(=S)N1Cc1ccccc1 ?
Pin1 inhibitor: inactive; PI4K2A inh: inactive; Giardia kill: inactive; B2AR arrestin: inactive; Epigenetic derep: 15.8µM; p53 reactivation: inactive

How did O=C(O)c1cc(-c2ccco2)nc2ccccc12 do in these assays?
Pin1 inhibitor: inconclusive; PI4K2A inh: inactive; Giardia kill: inactive; B2AR arrestin: inactive; Epigenetic derep: inactive; p53 reactivation: inactive

How did CC(C)Oc1ccc(C(=O)Nc2ccc(-c3nc4ccccc4s3)cc2)cc1 do in these assays?
Pin1 inhibitor: inactive; PI4K2A inh: inactive; Epigenetic derep: inactive

Results for O=C1Nc2ccccc2C1(c1ccc(O)cc1)c1ccc(O)cc1 ?
PI4K2A inh: inactive

How did O=c1c2[nH]c3ccsc3c2cnn1Cc1ccccc1F do in these assays?
Pin1 inhibitor: inactive

How did CCOC(=O)N1CCN(Cc2ccc(O)c3ncccc23)CC1 do in these assays?
Pin1 inhibitor: inactive; PI4K2A inh: inactive; Giardia kill: inactive; B2AR arrestin: inactive; Epigenetic derep: 3.98µM; p53 reactivation: inactive

Results for COc1cc2cc3c(N)c(C(=O)Nc4sc(C)c(C)c4C#N)sc3nc2cc1OC ?
Pin1 inhibitor: inconclusive; PI4K2A inh: -50.3; Giardia kill: inactive; B2AR arrestin: inactive; Epigenetic derep: inactive; p53 reactivation: inactive

How did Cc1noc(/C=C/c2cccnc2)c1[N+](=O)[O-] do in these assays?
Pin1 inhibitor: inactive; PI4K2A inh: inactive; Giardia kill: inconclusive; B2AR arrestin: inactive; p53 reactivation: inactive

How did COc1ccc(NC(=O)c2sc3nc(-c4cccnc4)ccc3c2N)cc1OC do in these assays?
Pin1 inhibitor: inconclusive; PI4K2A inh: inactive; Giardia kill: inactive; B2AR arrestin: inactive; Epigenetic derep: 7.08µM; p53 reactivation: inactive

What do the screens show for `NCCCC(N)CC(=O)NCC1NC(=O)C(CO)NC(=O)C(N)CNC(=O)C(C2CCN=C(N)N2)NC(=O)C(=CNC(N)=O)NC1=O` (stereo not drawn)?
PI4K2A inh: inactive

Results for C[C@@H](c1ncncc1F)C(O)(Cn1cncn1)c1ccc(F)cc1F (stereo partly drawn) ?
PI4K2A inh: inactive

What do the screens show for `O=c1c([N+](=O)[O-])cc(C(F)(F)F)cn1Cc1c(Cl)cccc1Cl`?
Pin1 inhibitor: inactive; PI4K2A inh: inactive; Giardia kill: -90.8; B2AR arrestin: inactive; Epigenetic derep: inactive; p53 reactivation: inactive

Results for CCN1/C(=C/c2ccc3cc(C)ccc3[n+]2CC)Sc2cc(C)c(C)cc21 ?
Pin1 inhibitor: inactive; PI4K2A inh: inactive; Giardia kill: inactive; B2AR arrestin: inactive; Epigenetic derep: 25µM; p53 reactivation: inactive

What do the screens show for `Cc1nc(C2CCCCC2)c(-c2ccc(S(N)(=O)=O)c(F)c2)o1`?
PI4K2A inh: inactive

How did COC(=O)c1ccc(Cn2cc(C(F)(F)F)ccc2=O)cc1 do in these assays?
Pin1 inhibitor: inactive; PI4K2A inh: inactive; Giardia kill: inactive; B2AR arrestin: inactive; Epigenetic derep: inactive; p53 reactivation: inactive

How did O=C(Cn1ccnc1[N+](=O)[O-])NCc1ccccc1 do in these assays?
Pin1 inhibitor: inactive; PI4K2A inh: inactive; Giardia kill: -83.3; B2AR arrestin: inactive; p53 reactivation: inactive

Results for N#Cc1nc(Nc2cc(Cl)cc(Cl)c2)nc(NC2CCCC2)n1 ?
Pin1 inhibitor: inactive

Results for O=C(Nc1ccccc1F)C(=Cc1sc(N2CCOCC2)nc1-c1ccccc1)C(=O)Nc1ccccc1F ?
Pin1 inhibitor: inconclusive; PI4K2A inh: inactive; Giardia kill: inactive; B2AR arrestin: inactive; Epigenetic derep: 14.1µM; p53 reactivation: inactive

Results for Oc1ccccc1Nc1nc2ccccc2n2nnnc12 ?
Pin1 inhibitor: inconclusive; PI4K2A inh: inactive; Epigenetic derep: 12.6µM
